Experiment [1] deals with Cytochrome P450 2C19 (Homo sapiens) (UniProt P33261). Put plainly: Cytochrome P450 Family 2 Subfamily C Member 19 (CYP2C19) small molecule antagonists: luciferase reporter qHTS assay (AID 1671197). Further: nearly all actives have a fitted effect of over 65% in size. Further: potency means the concentration at half of the fitted maximal effect. On activity change, negative = inhibition: series mostly up to about 120 µM. In outline:
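CYP2C19 P450-Glo, 1536-well qHTS. Cpd + enzyme/proluciferin substrate 10 min RT; + NADPH regen, 37C 1 h; stop with luciferin detection reagent, 20 min RT, luminescence (RLU). Pos ctrl ketoconazole.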
In general terms: In a reporter assay the amount or activity of a reporter protein is the signal.

In experiment [2] the target is Cytochrome P450 2C9 (Homo sapiens) (UniProt P11712). Put plainly: Cytochrome P450 Family 2 Subfamily C Member 9 (CYP2C9) small molecule antagonists: luciferase reporter qHTS assay (AID 1671198). Further: nearly all actives have a fitted effect of over 50% in size. Further: potency means the concentration at half of the fitted maximal effect. On activity change, negative = inhibition: series mostly up to about 120 µM. A digest of the protocol:
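CYP2C9 activity was measured with a P450-Glo proluciferin substrate. Enzyme–substrate mix was held with compound for 10 min at room temperature, then NADPH regeneration solution was added for 1 h at 37C. Luciferin product was read as luminescence.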

The target in experiment [3] is Cytochrome P450 1A2 (Homo sapiens) (UniProt P05177). Put plainly: Cytochrome P450 Family 1 Subfamily A Member 2 (CYP1A2) small molecule antagonists: luciferase reporter qHTS assay (AID 1671199). Further: nearly all actives have a fitted effect of over 50% in size. Further: potency means the concentration at half of the fitted maximal effect. On activity change, negative = inhibition: series mostly up to about 120 µM. A digest of the protocol:
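Human CYP1A2 activity measured with a P450-Glo proluciferin substrate; compounds in DMSO preincubated 10 min at room temperature with enzyme-substrate mix, then NADPH regeneration system added for 1 h. Luciferin detection reagent, 20 min, luminescence read.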

Experiment [4] concerns the target Voltage-gated inwardly rectifying potassium channel KCNH2 (Homo sapiens) (UniProt Q12809). Kind of experiment: Human Ether-a-go-go-Related Gene (hERG) channel small molecule antagonists: fluorescence cell-based qHTS assay (AID 1671200).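 Further: hERG-expressing U2OS cells given a thallium stimulus after FluxOR II dye loading; series mostly up to about 77 µM; nearly all actives have a fitted effect of over 50% in size.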 A digest of the protocol:
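Kinetic two-minute fluorescence traces, sampled at 1 s, were collected following thallium stimulus of U2OS cells (1000 per well) that had been cultured overnight at 37 C and loaded with FluxOR II.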
A general note: The hERG channel carries a current that helps repolarise heart muscle cells.

Experiment [5] has as its target Cytochrome P450 3A4 (Homo sapiens) (UniProt P08684). Put plainly: Cytochrome P450 Family 3 Subfamily A Member 4 (CYP3A4) small molecule antagonists: luciferase reporter qHTS assay (AID 1671201). Further: series mostly up to about 120 µM; nearly all actives have a fitted effect of over 50% in size. A digest of the protocol:
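Proluciferin-to-luciferin conversion by CYP3A4, NADPH-regenerated, 1 h RT; luminescence read as RLU. Ketoconazole as control.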

Several values for one entry are separate records, joined by “and”; a condition that tells them apart may be missing. Equal values may be shown once. Records with an inconclusive call do not appear. A structure can be active in one record and inactive in another. Activity calls are given as the source filed them. The call rests on the fitted dose curve; in most records, active means well fitted curve in the direction sought with a large enough effect in the repeat runs; inconclusive means weak or mixed curves; inactive means no such curve, though single readings can be large; an effect the other way counts as inactive or inconclusive.
On the % scale 0 is the no-effect control and ±100 the full control effect.

Cytochrome P450 2C19 (Homo sapiens), sequence (P33261 whole entry, looked up): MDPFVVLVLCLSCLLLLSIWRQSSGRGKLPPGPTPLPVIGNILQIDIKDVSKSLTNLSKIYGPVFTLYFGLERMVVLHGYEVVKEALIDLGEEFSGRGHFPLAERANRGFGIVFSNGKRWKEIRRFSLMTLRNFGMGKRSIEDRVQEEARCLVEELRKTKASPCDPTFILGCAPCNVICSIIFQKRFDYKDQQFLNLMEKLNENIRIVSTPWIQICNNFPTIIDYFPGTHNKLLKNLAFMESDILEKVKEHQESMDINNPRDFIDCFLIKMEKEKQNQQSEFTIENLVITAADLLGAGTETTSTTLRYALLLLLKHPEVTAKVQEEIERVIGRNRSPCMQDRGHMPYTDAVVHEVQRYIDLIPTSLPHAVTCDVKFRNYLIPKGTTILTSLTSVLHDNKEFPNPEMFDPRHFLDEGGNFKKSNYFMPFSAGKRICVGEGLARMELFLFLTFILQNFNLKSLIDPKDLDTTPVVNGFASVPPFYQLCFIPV
Cytochrome P450 1A2 (Homo sapiens), sequence (P05177 whole entry, looked up): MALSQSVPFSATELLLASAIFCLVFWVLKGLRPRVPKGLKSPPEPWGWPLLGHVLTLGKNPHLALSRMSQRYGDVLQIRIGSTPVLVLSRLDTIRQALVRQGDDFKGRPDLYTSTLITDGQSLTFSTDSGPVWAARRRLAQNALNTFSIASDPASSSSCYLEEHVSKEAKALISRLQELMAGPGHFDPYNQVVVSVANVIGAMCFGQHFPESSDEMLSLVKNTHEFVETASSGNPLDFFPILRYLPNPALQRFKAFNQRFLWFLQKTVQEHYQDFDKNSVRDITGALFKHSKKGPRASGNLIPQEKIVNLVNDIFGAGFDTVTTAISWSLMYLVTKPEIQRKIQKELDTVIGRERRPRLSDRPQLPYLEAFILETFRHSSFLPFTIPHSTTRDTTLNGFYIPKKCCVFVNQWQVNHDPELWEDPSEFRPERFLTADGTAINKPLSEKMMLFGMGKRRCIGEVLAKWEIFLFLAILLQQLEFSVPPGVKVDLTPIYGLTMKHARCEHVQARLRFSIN
Cytochrome P450 3A4 (Homo sapiens), sequence (P08684 whole entry, looked up): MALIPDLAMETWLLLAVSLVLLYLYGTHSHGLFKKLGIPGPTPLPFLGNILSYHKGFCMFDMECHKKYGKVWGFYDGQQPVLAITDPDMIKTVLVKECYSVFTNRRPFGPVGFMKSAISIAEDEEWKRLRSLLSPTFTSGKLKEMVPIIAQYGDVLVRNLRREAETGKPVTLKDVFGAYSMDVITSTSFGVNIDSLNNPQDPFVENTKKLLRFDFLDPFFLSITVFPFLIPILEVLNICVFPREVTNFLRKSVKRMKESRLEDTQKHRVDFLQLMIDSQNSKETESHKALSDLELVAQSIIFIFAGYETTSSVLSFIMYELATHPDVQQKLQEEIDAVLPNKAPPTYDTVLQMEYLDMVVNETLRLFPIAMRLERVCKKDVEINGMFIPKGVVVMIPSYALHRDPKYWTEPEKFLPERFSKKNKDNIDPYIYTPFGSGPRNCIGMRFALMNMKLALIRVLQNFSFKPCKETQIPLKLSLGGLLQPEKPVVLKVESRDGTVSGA
Cytochrome P450 2C9 (Homo sapiens), sequence (P11712 whole entry, looked up): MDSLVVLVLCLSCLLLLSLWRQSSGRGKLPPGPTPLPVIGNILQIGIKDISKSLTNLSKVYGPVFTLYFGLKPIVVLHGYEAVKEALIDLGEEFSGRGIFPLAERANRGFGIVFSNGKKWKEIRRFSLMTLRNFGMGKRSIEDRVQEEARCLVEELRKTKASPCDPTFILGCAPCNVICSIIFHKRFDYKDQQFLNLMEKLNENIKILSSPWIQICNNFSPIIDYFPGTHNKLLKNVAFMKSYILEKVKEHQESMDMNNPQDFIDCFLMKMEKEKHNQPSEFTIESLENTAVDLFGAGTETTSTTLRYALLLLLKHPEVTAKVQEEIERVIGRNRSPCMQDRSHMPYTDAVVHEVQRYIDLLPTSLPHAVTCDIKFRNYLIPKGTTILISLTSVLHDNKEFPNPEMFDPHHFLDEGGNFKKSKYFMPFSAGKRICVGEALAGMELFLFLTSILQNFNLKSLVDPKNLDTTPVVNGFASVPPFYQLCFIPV
Voltage-gated inwardly rectifying potassium channel KCNH2 (Homo sapiens), sequence (Q12809 whole entry, looked up): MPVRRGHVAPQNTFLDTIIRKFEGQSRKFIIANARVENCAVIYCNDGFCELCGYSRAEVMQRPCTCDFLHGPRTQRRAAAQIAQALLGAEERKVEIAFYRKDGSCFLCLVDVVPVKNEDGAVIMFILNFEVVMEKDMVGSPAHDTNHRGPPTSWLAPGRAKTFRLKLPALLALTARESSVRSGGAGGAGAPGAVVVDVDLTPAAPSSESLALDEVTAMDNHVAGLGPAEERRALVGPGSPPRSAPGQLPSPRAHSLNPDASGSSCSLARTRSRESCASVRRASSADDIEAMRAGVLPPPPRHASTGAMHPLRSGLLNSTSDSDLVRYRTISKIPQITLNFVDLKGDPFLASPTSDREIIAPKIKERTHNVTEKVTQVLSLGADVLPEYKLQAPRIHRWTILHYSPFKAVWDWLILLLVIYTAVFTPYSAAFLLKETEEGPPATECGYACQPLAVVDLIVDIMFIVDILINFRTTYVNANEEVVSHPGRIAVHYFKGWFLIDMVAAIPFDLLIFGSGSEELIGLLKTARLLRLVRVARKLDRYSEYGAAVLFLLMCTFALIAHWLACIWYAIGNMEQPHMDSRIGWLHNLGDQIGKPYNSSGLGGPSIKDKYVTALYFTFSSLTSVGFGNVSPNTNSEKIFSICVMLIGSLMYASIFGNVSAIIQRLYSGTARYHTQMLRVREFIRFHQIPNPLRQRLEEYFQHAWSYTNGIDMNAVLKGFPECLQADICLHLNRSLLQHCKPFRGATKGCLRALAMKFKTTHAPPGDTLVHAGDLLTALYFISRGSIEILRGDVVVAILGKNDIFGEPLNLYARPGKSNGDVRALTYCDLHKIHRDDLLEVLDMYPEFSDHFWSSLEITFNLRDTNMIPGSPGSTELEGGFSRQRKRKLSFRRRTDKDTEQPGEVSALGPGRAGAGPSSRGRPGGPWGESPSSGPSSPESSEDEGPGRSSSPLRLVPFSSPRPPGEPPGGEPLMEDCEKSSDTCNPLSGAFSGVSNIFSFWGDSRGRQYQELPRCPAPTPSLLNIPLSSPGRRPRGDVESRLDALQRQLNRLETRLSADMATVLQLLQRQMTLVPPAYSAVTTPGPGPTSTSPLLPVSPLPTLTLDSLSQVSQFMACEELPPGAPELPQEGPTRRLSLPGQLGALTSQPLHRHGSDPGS

For `O=C(O)c1ccc(S(=O)(=O)N(Cl)Cl)cc1`, the Potency entry in experiment [1], in experiment [2], in experiment [3] and in experiment [4] was “inactive” in each case.
Regarding `OCc1cccc(Oc2ccccc2)c1`, the Potency in experiment [1] was 10.2 µM (active) and 22.4 µM (active); in experiment [2], 56.4 µM (active); in experiment [3], 20.3 µM (active) and 39.9 µM (active). Also, the Potency entry in experiment [4] was “inactive”.
For the molecule `CCc1ccccc1CC`, the activity change, negative = inhibition in experiment [1] was 2.36% [at 23.6 µM] (inactive); in experiment [3] it was -28.6% [at 23.6 µM] (inactive). For the same molecule, the Potency result in experiment [2] and in experiment [4] was “inactive” in each case.
As to `Cc1ccc([N+](=O)[O-])cc1S(=O)(=O)O`, the Potency is 35.6 µM (active) in experiment [1]; 56.4 µM (active) in experiment [2]; “inactive and 63.3 µM (active)” in experiment [3]. Moreover, the Potency entry in experiment [4] is “inactive”.
As for `CCCCCCO`, the Potency entry in experiment [1], in experiment [2], in experiment [3], in experiment [4] and in experiment [5] was “inactive” throughout.
Turning to `CC(C)CCCCCCCOC(=O)CCCCC(=O)OCCCCCCCC(C)C`, the Potency in experiment [1] was 92.8 µM (active) and inactive. For the same molecule, the Potency entry in experiment [2], in experiment [3] and in experiment [4] was “inactive” in each case.
With `O=C(O)Cn1c(=O)n(Cc2ccc(Br)cc2F)c(=O)c2ccc(Cl)cc21`, the Potency entry in experiment [1], in experiment [4] and in experiment [5] was “inactive” throughout. Also, the Potency in experiment [2] is 31.7 µM (active) and 15.5 µM (active); in experiment [3], 79.6 µM (active) and inactive.
Take `CSc1ccc(Cl)cc1`: the Potency entry in experiment [1], in experiment [2], in experiment [3], in experiment [4] and in experiment [5] was “inactive” in each case.
On to `CCCCCC(=O)O`, for which, in experiment [1], the Potency is 71.1 µM (active) and inactive. For the same molecule, the Potency entry in experiment [2], in experiment [3] and in experiment [4] was “inactive” each time.
With `COCCCN`, the Potency entry in experiment [1], in experiment [2], in experiment [3], in experiment [4] and in experiment [5] was “inactive” in each case.
For `C[C@]12CC[C@@H]3c4ccc(O)cc4CC[C@H]3[C@@H]1C[C@@H](O)[C@@H]2O`, the Potency entry in experiment [1], in experiment [2], in experiment [4] and in experiment [5] was “inactive” in each case. In experiment [3], the Potency was 31.7 µM (active) and inactive.
Take `CC(=O)OCc1ccccc1`: the Potency result in experiment [1], in experiment [2], in experiment [3], in experiment [4] and in experiment [5] was “inactive” in each case.
Regarding `Clc1ccccn1`, the Potency result in experiment [1], in experiment [2], in experiment [3], in experiment [4] and in experiment [5] was “inactive” throughout.
Consider `COC(=O)c1cccnc1`, for which the Potency result in experiment [1], in experiment [2], in experiment [3] and in experiment [4] was “inactive” in each case.
In the case of `CC1(C)CC(N)CC(C)(CN)C1` (stereo not given), the Potency result in experiment [1], in experiment [2], in experiment [3] and in experiment [4] was “inactive” in each case.
On to `CCO[Si](CCC#N)(OCC)OCC`, for which the Potency entry in experiment [1], in experiment [2], in experiment [3] and in experiment [4] was “inactive” throughout.
As to `CC(C)(C#N)c1cc(Cn2cncn2)cc(C(C)(C)C#N)c1`, the Potency is 21.8 µM (active) and 15.5 µM (active) in experiment [1]; 9.75 µM (active) and 8.71 µM (active) in experiment [2]; 9.75 µM (active) and 15.5 µM (active) in experiment [3]. Further, the Potency result in experiment [4] is “inactive”.
For `C=CC[N+](C)(C)CC=C`, the Potency in experiment [1] is 56.8 µM (active) and inactive. For the same molecule, the Potency entry in experiment [2], in experiment [3] and in experiment [4] was “inactive” throughout.
As to `Nc1nc(N)nc(-c2ccccc2)n1`, the Potency result in experiment [1], in experiment [2], in experiment [4] and in experiment [5] was “inactive” throughout. Further, the Potency in experiment [3] was 31.4 µM (active) and 35.6 µM (active).
Consider `O=C1c2ccccc2CCc2ccccc21`, for which the Potency in experiment [1] was 18.2 µM (active) and 7.76 µM (active); in experiment [2] it was 36.3 µM (active); in experiment [3], 1.45 µM (active) and 1.62 µM (active). Moreover, the Potency result in experiment [4] and in experiment [5] was “inactive” throughout.
Turning to `CC(=O)c1ccc(O)cc1`, the Potency entry in experiment [1], in experiment [2], in experiment [3], in experiment [4] and in experiment [5] was “inactive” each time.
As for `CC(O)CC(C)(C)O` (stereo not given), the Potency result in experiment [1], in experiment [2], in experiment [3], in experiment [4] and in experiment [5] was “inactive” in each case.
Consider `CCNC(=S)NCC`, for which the Potency entry in experiment [1], in experiment [2] and in experiment [4] was “inactive” each time. Moreover, in experiment [3], the Potency was 44.8 µM (active).
Turning to `CC(=O)CCC=C(C)C`, the Potency result in experiment [1], in experiment [2], in experiment [3], in experiment [4] and in experiment [5] was “inactive” each time.
Take `C=C(C)CNCC`: the Potency entry in experiment [1], in experiment [2], in experiment [3] and in experiment [4] was “inactive” throughout.
As for `O=C(O)/C=C/C(=O)O`, the Potency entry in experiment [1], in experiment [2], in experiment [3], in experiment [4] and in experiment [5] was “inactive” throughout.
On to `NCCCCCCN`, for which the Potency result in experiment [1], in experiment [2], in experiment [3], in experiment [4] and in experiment [5] was “inactive” each time.
As for `CCCCCCCCCCCCCCCCO`, the Potency result in experiment [1], in experiment [3] and in experiment [4] was “inactive” throughout. Moreover, the Potency in experiment [2] was 17.8 µM (active) and inactive.
Regarding `CC(=O)CC(C)(C)O`, the Potency in experiment [1] is 40.6 µM (active) and inactive. Also, the Potency result in experiment [2], in experiment [3] and in experiment [4] was “inactive” each time.
Take `Cc1ccc(S(=O)(=O)N=C=O)cc1`: the Potency entry in experiment [1], in experiment [2], in experiment [3], in experiment [4] and in experiment [5] was “inactive” each time.
Take `CC(C)=CCl`: the Potency entry in experiment [1], in experiment [2], in experiment [3], in experiment [4] and in experiment [5] was “inactive” throughout.
On to `O=C(O)c1cc2ccccc2cc1O`, for which the Potency was 35.3 µM (active) and 79.6 µM (active) in experiment [1]; 62.8 µM (active) and 56.4 µM (active) in experiment [2]; 39.9 µM (active) in experiment [3]. Also, the Potency result in experiment [4] and in experiment [5] was “inactive” throughout.
`C=Cc1ccc(C)cc1`: the Potency entry in experiment [1], in experiment [2], in experiment [3], in experiment [4] and in experiment [5] was “inactive” each time.
